The values that follow come from the OligoGym collection.
Also: reference of the scale not given here.

The target of one assay is C14orf149. The assay can be described thus: pooled miR-30 sensor sort-seq; sequence = guide strand. The note with it: shRNA.
The sequence TTCTATTATAAAGCTTGCTGTA returned a sensor-assay potency score (higher = more potent) of -1.15.
For the sequence TATAAGCATCTTTTCCATCTGT, the sensor-assay potency score (higher = more potent) turned out to be 0.316.
On the same count and under the same terms, as for TTAAAATCACCACATTTCGCTT, the figure is -0.838.

The target in another assay is C14orf181. The description is as above. Conditions: shRNA.
As to TGCACTGCCGCTTCCGACCGGG, the sensor-assay potency score (higher = more potent) is -0.747.
As for AGGTATTTTAGCTTGGAGGTGG, the sensor-assay potency score (higher = more potent) was -1.31.
The sequence TAACCCTTCGCTGACCCGGCGT came in with a sensor-assay potency score (higher = more potent) of -0.821.
Still for that read-out and setting: the result for TTCGGAGTGAAGGAGGCGCTGC reads -1.09; that for TTCGGTTTTGTGCAAGGGGGAA, -0.823.
Sequence TAGCTTGGAGGTGGTGGTGGGG showed a sensor-assay potency score (higher = more potent) of -0.69.
In turn, AAAGTGAAAGTCTTCGGAGTGA had a sensor-assay potency score (higher = more potent) of 0.018.
For the sequence TTAGCTTGGAGGTGGTGGTGGG, the sensor-assay potency score (higher = more potent) was -0.365.
Turning to TATTTTAGCTTGGAGGTGGTGG, the sensor-assay potency score (higher = more potent) was -0.309.
The same measure, in the same setting: the result for AAAGTCTTCGGAGTGAAGGAGG reads -0.89.
The same measure, in the same setting: the result for TTTAGCTTGGAGGTGGTGGTGG reads 0.0381.
The same measure, in the same setting: as for TTCGCCTGGAGCGCGTCCCTTC, the figure is -1.3.
